The values below come from ChEMBL document CHEMBL3433997, “St. Jude Leishmania screening dataset” (2016).

Holding throughout (type): functional
Experiment [1] addresses Solute carrier family 2, facilitated glucose transporter member 1 (Homo sapiens) (UniProt P11166). Kind of experiment: ST_JUDE_LEISH: Cytotoxicity at 2uM final concentration against transgenic Leishmania Mexicana promastigotes LmGLUT1 that are glucose transport deficient and complemented with the human glucose transporter GLUT1. Activity is measured by DNA content using SYBR green in vitro.

Experiment [2] has as its target Hexose transporter 1 (Plasmodium falciparum) (UniProt O97467). Put plainly: ST_JUDE_LEISH: Cytotoxicity at 2uM final concentration against transgenic Leishmania Mexicana promastigotes LmPfHT that are glucose transport deficient and complemented with the Plasmodium falciparum hexose transporter. Activity is measured by DNA content using SYBR green in vitro.
For experiment [3], the target named is Glucose transporter (Leishmania mexicana) (UniProt O61059). Put plainly: ST_JUDE_LEISH: Cytotoxicity at 2uM final concentration against transgenic Leishmania Mexicana promastigotes LmGT2 that are glucose transport deficient and complemented with the L. Mexicana glucose transporter 2. Activity is measured by DNA content using SYBR green in vitro.

Solute carrier family 2, facilitated glucose transporter member 1 (Homo sapiens), sequence (P11166 whole entry): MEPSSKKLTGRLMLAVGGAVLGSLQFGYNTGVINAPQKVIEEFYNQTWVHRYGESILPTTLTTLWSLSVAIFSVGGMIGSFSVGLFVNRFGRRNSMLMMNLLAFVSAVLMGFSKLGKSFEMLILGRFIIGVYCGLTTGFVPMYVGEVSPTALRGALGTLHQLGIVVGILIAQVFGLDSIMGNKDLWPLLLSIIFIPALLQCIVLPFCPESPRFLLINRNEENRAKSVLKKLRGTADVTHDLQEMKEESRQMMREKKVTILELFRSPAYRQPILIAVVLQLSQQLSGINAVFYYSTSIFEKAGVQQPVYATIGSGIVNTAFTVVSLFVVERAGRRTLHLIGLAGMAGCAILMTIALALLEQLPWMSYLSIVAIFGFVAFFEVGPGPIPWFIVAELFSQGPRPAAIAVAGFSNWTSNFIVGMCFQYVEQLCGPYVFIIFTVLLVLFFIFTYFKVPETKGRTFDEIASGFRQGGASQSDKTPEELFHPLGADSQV

For the molecule `Cc1ccc(NC(=O)c2ccc(CN3CCCN(Cc4cccc(O)c4)CC3)cc2)cc1F`, the results for the inhibition in experiment [1], in experiment [2] and in experiment [3] were 7.81%, 6.4% and 6.83%, respectively.
`FC(F)(F)Oc1ccc(Nc2cc(-c3ccncc3)nc(-c3cccnc3)n2)cc1`: the inhibition is 2.18% in experiment [1], 3.54% in experiment [2] and 0.59% in experiment [3].
`O=C(NC1CC1)c1ccc(N2CCC(COc3cccc(F)c3)CC2)nc1`: the inhibition turned out to be 5.26% in experiment [1], 4.16% in experiment [2] and 6.94% in experiment [3].
On to `NS(=O)(=O)c1cccc(N/C=C2\C(=O)Nc3ccc(S(=O)(=O)Cc4c(Cl)cccc4Cl)cc32)c1`, for which the inhibition in experiment [1] came to 4.04%; in experiment [2], 0.57%; in experiment [3], 3.06%.
The like results for `Cc1cccc(C(=O)Nc2ccc(N3CCCN(Cc4cccc(O)c4)CC3)cc2)c1` were, in that order, 5.01%, 3.72% and 2.78%.
For `CC(C)NCc1cccc(-c2cccc(NC(=O)c3cccc(C#N)c3)c2)c1`, in that order: 5.22%, 4.93% and 5.23%.
For `CO/C(=C\C=C\c1cc2cc(Cl)c(Cl)cc2[nH]1)C(=O)NCCCN(C)CCN(C)c1ccccc1`, in that order: 4.46%, 3% and 1.47%.
`Cc1nc(N)nc(N)c1OCc1cccc2ccccc12`: the inhibition in experiment [1] was 0.2%; in experiment [2], 1.33%; in experiment [3], -1.23%.
In the case of `Clc1ccccc1C=NN=c1cc[nH]c2ccccc12`, the inhibition in experiment [1] is 3.99%; in experiment [2], 5.58%; in experiment [3] it was 5.41%.
For `CC(C)(C)c1ccc(CN2CCC(NC(=O)c3ccc(-c4cccc(F)c4)s3)CC2)cc1`, in that order: -0.34%, -2.33% and 2.67%.
For `Cc1noc(C)c1-c1ccc2c(Nc3ccccc3C(C)(C)C)c(C(=O)NCc3ccc(OC(C)C)cc3)cnc2c1`, the inhibition in experiment [1] amounted to 3.36%; in experiment [2] it was 4.36%; in experiment [3] it was 5.28%.
Take `O=C(Nc1ccc(C(F)(F)F)cc1)c1cccc(S(=O)(=O)NC2CCN(CC3CCCCC3)CC2)c1`: the inhibition in experiment [1] turned out to be 5.27%; in experiment [2], 5.53%; in experiment [3], 4.52%.
The like results for `Cc1cccc2nc(-c3cccc(-c4cccc(CNCc5ccccc5)c4)c3)[nH]c12` were, in that order, 1.86%, 0.34% and 0.66%.
For `CCOc1ccc2c(=NN=Cc3ccccc3OC)cc(C)[nH]c2c1`, in that order: 7.35%, 7.09% and 6.71%.
On to `CCOC(=O)c1ccc(NC(=O)N[C@@H](Cc2ccccc2)C(=O)NC2CCN(Cc3ccc(OCCCN(C)C)cc3)C2)cc1` (some centres undefined), for which the inhibition in experiment [1] is -0.91%; in experiment [2] it was 0.74%; in experiment [3] it was 0.98%.
The like results for `COc1ccc(O)c(C(=O)c2cc(C(=O)NCCc3ccccc3)c(=O)n(CCc3ccccc3)c2)c1` were, in that order, 4.48%, 3.07% and 5.64%.
With `CC(C)c1ccc(NC(=O)NCC2CCCN(CCCCCNC(=O)/C=C/c3ccc(Cl)c(Cl)c3)C2)cc1` (centres undefined), the inhibition was determined as 2.73% in experiment [1], 1.74% in experiment [2] and 2.62% in experiment [3].
For `Oc1cccc(-c2cnc3ccc(NCc4ccc(F)cc4)nn23)c1`, the inhibition in experiment [1] was -3.17%; in experiment [2], 0.63%; in experiment [3], -1.63%.
For `Cc1cc2nc(-c3ccc(/C=C/C(=O)NCc4ccc(Cl)c(Cl)c4)cc3)[nH]c2cc1C`, in that order: 8.62%, 8.06% and 4.96%.
On to `COC(=O)c1cccc(CNCc2cccc(-c3ccc(-c4nc5ccccc5[nH]4)s3)c2)c1`, for which the inhibition in experiment [1] was 0.25%; in experiment [2] it was 2.5%; in experiment [3], 1.96%.
Regarding `COc1ccc(Nc2ncc3c(-c4cccc(NC(=O)c5ccc(N)cc5)c4)c[nH]c3n2)cc1OC`, the values for the inhibition in experiment [1], in experiment [2] and in experiment [3] were 9.74%, 8.84% and 7.97%, respectively.
The like results for `COc1ccc(C2CCN(CCCCNC(=O)c3ccc(NC(=O)c4ccc(Cl)cc4)cc3)CC2)c(C)c1` were, in that order, -0.79%, -0.57% and -2.18%.
In the case of `O=[N+]([O-])c1cccc(CNCC2CCN(Cc3ccc(O)cc3)CC2)c1`, the figures for the inhibition in experiment [1], in experiment [2] and in experiment [3] were 21.4%, 5.62% and 2.59%, respectively.
Regarding `CN1CCc2ccc(NC(=O)Nc3ccc(-c4ccccc4)cc3)cc2C1`, the results for the inhibition in experiment [1], in experiment [2] and in experiment [3] were 1.53%, 0.83% and 0.87%, respectively.
For `O=C(/C=C/c1ccc(Cl)c(Cl)c1)NCCCCCN1CCCC(C(=O)Nc2ccc(F)c(Cl)c2)C1` (centres undefined), the inhibition in experiment [1] worked out at 3.02%; in experiment [2], 5.25%; in experiment [3], 4.87%.
The like results for `O=S(=O)(c1c(Cl)cc(Cl)cc1Cl)N1CCCCC(c2ccc(C(F)(F)F)cc2)=N1` were, in that order, 5.69%, 8.89% and 6.28%.
For `O=C(/C=C/c1ccc(Cl)c(Cl)c1)NCCCCCN1CCC(NC(=O)Nc2cccc(F)c2)CC1`, the results for the inhibition in experiment [1], in experiment [2] and in experiment [3] were 2.32%, 1.97% and 2.29%, respectively.
Turning to `NC(=O)C1CCN(Cc2ccc(-c3ccc(-c4nc5cc(C(F)(F)F)ccc5[nH]4)cc3)cc2)CC1`, the inhibition in experiment [1] worked out at 4.65%; in experiment [2], 2.32%; in experiment [3], 3.93%.
For `CC1(C)N=C(N)N=C(N)C1c1ccc(Cl)cc1` (centres undefined), in that order: 4.19%, 5.72% and 3.51%.
Take `Cc1cccc2nc(C3CCN(CC4CCN(C(=O)/C=C/c5ccc(Cl)c(Cl)c5)CC4)CC3)[nH]c12`: the inhibition stood at 10.9% in experiment [1], 11.5% in experiment [2] and 10.6% in experiment [3].
For `CC(C)(C)c1ccc(CNC(=O)c2ccc(CNC3CCC(N)CC3)s2)cc1` (centres undefined), in that order: -0.19%, 0.91% and 0.31%.
For `CCC(NCc1ccc(-c2cncc(C(=O)NCC(C)C)c2)cc1)c1ccccc1` (centres undefined), in that order: 7.89%, 7.18% and 8.76%.
With `COc1ccc2nccc([C@@H](O)CN3CCC(NC(=O)c4ccc(Oc5ccccc5)cc4)CC3)c2c1`, the results for the inhibition in experiment [1], in experiment [2] and in experiment [3] were 3.02%, 8.83% and 1.34%, respectively.

As usually defined, the inhibition is the relative decrease from the control value, in per cent.
